Inconclusive results are not listed. Calls of active or inactive are those of the source. Calls come from the whole dose curve; as a rule, active = well fitted inhibition curve with a large enough effect; inconclusive = small, poorly fitted or top-dose-only effect; inactive = flat fitted curve, though single readings scatter.
Experiments:
CRL-7250 = normal cell line; experiment: Cytotoxic Profiling of Annotated Libraries Using Quantitative High-Throughput Screening (AID 1296008); settings: Five cell lines viability, CellTiter-Glo ATP luminescence, 48-72 h; max response: stronger effect = lower value; note: potency is the fitted concentration of half-maximal effect; for max response: % is set by controls: 0 for no effect and ±100 for the full control effect
Outline: (§1)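 Compounds were pin-transferred onto cells and incubated 48 or 72 hr at 37 degree Celsius, 95% humidity. CellTiter-Glo was added, plates sat 10 min at room temperature, then ATP-coupled luminescence was imaged as the viability read-out.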

HEK293 = experiment: as above; settings: Five cell lines viability, CellTiter-Glo ATP luminescence, 48-72 h; max response: stronger effect = lower value
Outline: as §1

HaCat [1] = experiment: as above; settings: Five cell lines viability, CellTiter-Glo ATP luminescence, 48-72 h; max response: stronger effect = lower value
Outline: as §1

KB-3-1 = experiment: as above; settings: Five cell lines viability, CellTiter-Glo ATP luminescence, 48-72 h; max response: stronger effect = lower value
Outline: as §1

NIH3T3 = experiment: as above; settings: Five cell lines viability, CellTiter-Glo ATP luminescence, 48-72 h; max response: stronger effect = lower value
Outline: as §1

HACAT [2] = experiment: qHTS assay to identify novel small-molecules to repurpose for Merkel cell carcinoma treatment (AID 1296009); settings: MCC and control cell lines, CellTiter-Glo viability, 72 h; at 44.8 µM (top of the series) unless noted
Outline: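 Luminescence from CellTiter-Glo, read 10 min after addition at room temperature, reported viability following a 72 hr, 37 degree celsius treatment with NPC or MIPE compounds in titration; values normalized to plate controls.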
Note: nearly all actives have a fitted effect of over 60% in size.

C=CCC/C=C/C#CCCCCCCCC[C@H]1C(=O)O[C@H](C)[C@@H]1O
inactive: max response (CRL-7250) 0.985% | max response (HEK293) -11.8% | outcome (HaCat [1]) | max response (KB-3-1) -1.24% | max response (NIH3T3) 0.0642% | outcome (HACAT [2])

CC1C2=CC(=O)OC2(O)CC2C1C(OC(=O)c1ccccc1)C(OC(=O)c1ccccc1)C1(O)C2(C)CCC(O)C1(C)C(=O)O (stereo unspecified)
inactive: max response (CRL-7250) -2.75% | max response (HEK293) 3.81% | outcome (HaCat [1]) | max response (KB-3-1) -1.08% | max response (NIH3T3) -2.68% | outcome (HACAT [2]) inactive [at 17.4 µM]

CC(C)(Oc1ccc(-c2nc3cc(Cl)ccc3s2)cc1)C(=O)O
inactive: outcome (CRL-7250) | max response (HEK293) -8.75% | outcome (HaCat [1]) | max response (KB-3-1) 5.1% | outcome (NIH3T3) | outcome (HACAT [2])

CC(CC(C)O[C@@H]1O[C@H](CO)[C@@H](O)[C@H](O)[C@H]1O)OC(=O)/C=C/c1ccc(O)cc1 (stereo partly specified)
inactive: max response (CRL-7250) 2.71% | max response (HEK293) -1.24% | outcome (HaCat [1]) | outcome (KB-3-1) | max response (NIH3T3) 3.43% | outcome (HACAT [2]) inactive [at 17.4 µM]

C[C@@]12CC3(S(=O)(=O)O)OC(O1)[C@]1(COC(=O)c4ccccc4)[C@H]3C[C@]21O[C@@H]1O[C@H](CO)[C@@H](O)[C@H](O)[C@H]1O
inactive: max response (CRL-7250) 2.31% | max response (HEK293) 2.36% | outcome (HaCat [1]) | outcome (KB-3-1) | outcome (NIH3T3) | outcome (HACAT [2]) inactive [at 17.4 µM]

O=C(O)CCc1ccc(NCc2cccc3c2CCCN3CCOc2ccccc2)cc1F
inactive: max response (CRL-7250) 0.539% | max response (HEK293) 0.703% | outcome (HaCat [1]) | max response (KB-3-1) 2.13% | outcome (NIH3T3) | outcome (HACAT [2])

COC(=O)C1=CO[C@@H](O[C@@H]2O[C@H](CO[C@@H]3O[C@H](CO)[C@@H](O)[C@H](O)[C@H]3O)[C@@H](O)[C@H](O)[C@H]2O)[C@@H]2C(CO)=CC[C@H]12
inactive: max response (CRL-7250) -2.64% | max response (HEK293) 1.28% | outcome (HaCat [1]) | outcome (KB-3-1) | outcome (NIH3T3) | outcome (HACAT [2]) inactive [at 17.4 µM]

C=C1CC[C@H]2[C@@](C)(CCC(O)[C@@]2(C)CO)[C@@H]1/C=C/C(=C\C(=O)O)C(=O)O (stereo partly specified)
inactive: max response (CRL-7250) -1.65% | max response (HEK293) -0.745% | outcome (HaCat [1]) | outcome (KB-3-1) | max response (NIH3T3) -1.97% | outcome (HACAT [2])

CC1=C(CO)CC(C(C)C2CCC3C4CC=C5CC(OC6OC(COC7OC(CO)C(O)C(O)C7O)C(O)C(O)C6O)CC(O)C5(C)C4CCC23C)OC1=O (stereo unspecified)
inactive: outcome (CRL-7250) | max response (HEK293) -8.19% | outcome (HaCat [1]) | max response (KB-3-1) -0.551% | outcome (NIH3T3) | outcome (HACAT [2]) inactive [at 17.4 µM]

C[C@H]1[C@H](C)C[C@@H](C(=O)O)C2CC[C@]3(C)C(=CC[C@@H]4[C@@]5(C)CC[C@H](O)C(C)(C)[C@@H]5CC[C@]43C)[C@@H]21 (stereo partly specified)
inactive: max response (CRL-7250) -4.25% | outcome (HaCat [1]) | max response (KB-3-1) 8.63% | outcome (NIH3T3) | outcome (HACAT [2])
active: Potency (HEK293) 25.9 µM

CC1(C)C[C@@H]2[C@H](C1)[C@@]1(C)C[C@]13C(O)OC[C@]3(O)[C@H]2O (stereo partly specified)
inactive: max response (CRL-7250) -3.6% | max response (HEK293) -0.838% | outcome (HaCat [1]) | outcome (KB-3-1) | outcome (NIH3T3) | outcome (HACAT [2])

COc1cccc2c1c(O)c(C(=O)N(C)c1ccc(C(F)(F)F)cc1)c(=O)n2C
inactive: max response (CRL-7250) -1.12% | max response (HEK293) 3.79% | outcome (HaCat [1]) | max response (KB-3-1) 0.95% | max response (NIH3T3) 2.51% | outcome (HACAT [2])

COc1c2c(c(C)c3c1C(=O)OC3)OC1(C)CC(O)C34OC(OC)(CC(O)C3(C)C1C2)OC4(C)C (stereo unspecified)
inactive: max response (CRL-7250) 0.784% | max response (HEK293) -15.9% | outcome (HaCat [1]) | max response (KB-3-1) 4.03% | max response (NIH3T3) 1.57% | outcome (HACAT [2]) inactive [at 17.4 µM]

CCC(C)C1NC(=O)C2C(C)CCN2C(=O)C(CC(O)CO)OC(=O)CCNC(=O)C(C)N(C)C(=O)C(C(C)C)N(C)C1=O (stereo unspecified)
inactive: max response (CRL-7250) -3.99% | max response (HEK293) -0.256% | outcome (HaCat [1]) | max response (KB-3-1) 0.529% | outcome (NIH3T3) | outcome (HACAT [2]) inactive [at 17.4 µM]

C/C=C(\C)C(=O)O[C@H]1C=CC(=O)O[C@H]1/C=C/[C@H](O)[C@@H](C)O
inactive: max response (CRL-7250) 4.14% | max response (HEK293) -103% | outcome (HaCat [1]) | outcome (KB-3-1) | max response (NIH3T3) -1.43% | outcome (HACAT [2])

COc1c2cc(c(O)c1OC)CCCCC(O)CCc1ccc(O)c-2c1 (stereo unspecified)
inactive: max response (CRL-7250) -1.76% | max response (HEK293) -0.95% | outcome (HaCat [1]) | max response (KB-3-1) 2.35% | max response (NIH3T3) -4.18% | outcome (HACAT [2])
